The text below walks through data of PubChem BioAssay AID624167 (Sanford-Burnham Center for Chemical Genomics, 2012).

The test is described as follows: inhibition of PEG-3 promoter-driven reporter – cell-based, HeLa, luciferase, CREF/GAPDH counter-screen panel, dose response (AID 624167). The note with it: CREF/GAPDH counter-screens; run 1, dose range 1, at 100 µM (top of the series).
For `CC1=NOC(=O)/C1=C\c1ccc(-c2ccccc2Br)o1`, the inhibition was 94.2%.

Regarding `O=C(CNc1ccccc1)N/N=C/c1c(O)ccc2ccccc12`, the inhibition was determined as 57%.

In the case of `CN(C)c1ccc(C=c2c3ccccc3n3c2cc(-c2ccccc2)[n+]3C)cc1`, the inhibition worked out at 99.9%.

`COc1ccc(C(NC(C)=O)c2ccc3cccnc3c2O)c(OC)c1` (stereo unspecified): the inhibition was -5.47%.

In the case of `O=C(Nc1ccccc1)c1nc[nH]c1C(=O)NCCCCCCNC(=O)c1[nH]cnc1C(=O)Nc1ccccc1`, the inhibition is -2.1%.

As for `NS(=O)(=O)c1ccc(CCNc2nn3c(-c4ccc(F)c(Cl)c4)cnc3s2)cc1`, the inhibition worked out at 73.4%.

With `Cc1ccc(/C=C2\SC(=S)N(CCCC(=O)NNC(=O)c3ccccc3O)C2=O)cc1`, the inhibition amounted to 76.4%.

Regarding `Cc1ccc(/C=C2\SC(=S)N(CCCC(=O)Nc3ccccn3)C2=O)cc1`, the inhibition came out at 80.2%.

For the molecule `Cc1oc(-c2ccc3c(c2)OCCO3)cc1C(=O)O`, the inhibition stood at 98.6%.

For the molecule `COc1ccc(C(NC(=O)C(C)C)c2ccc3cccnc3c2O)cc1` (stereo unspecified), the inhibition was 31.4%.

As to `CCCC(=O)NC(c1ccc(OC)cc1)c1ccc2cccnc2c1O` (stereo unspecified), the inhibition amounted to 67.4%.

On to `CN=c1sc2c(n1C)C(=O)c1ccccc1C2=O`, for which the inhibition was 89.9%.

In the case of `COc1cccc2c1C(=O)c1c(O)c3c(c(O)c1C2=O)CC(O)(C(C)=NNC(=O)c1ccc(Cl)c(Cl)c1)CC3OC1CC(N)C(O)C(C)O1` (stereo unspecified), the inhibition was determined as 92%.

`O=C(N/N=C\c1c(O)ccc2ccccc12)c1cncc(Br)c1`: the inhibition worked out at 65.3%.

For the molecule `COc1ccc(-n2cc(-c3ccccc3)c3c(N4CCOCC4)ncnc32)cc1`, the inhibition stood at 87.7%.

For the molecule `CC(/C=C/c1ccccc1)=N/NC(=O)c1cc([N+](=O)[O-])cc([N+](=O)[O-])c1`, the inhibition came to 5.41%.
